# Screen size: about 290,000 compounds; about 160 (0.055%) were called active. This excerpt belongs to a sample that is enriched for actives. Unmarked numbers belong to inactive results. Cut-off read from the data, not from the text of the source: active = inhibition above about 50%; inactive = the rest.
# Biological target: Tyrosine-protein phosphatase non-receptor type 22 (Homo sapiens) (UniProt Q9Y2R2)
# Test: PTPN22 lymphoid phosphatase activity blockers – biochemical, fluorescence intensity, uHTS (AID 1779);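 note: plate controls were vehicle with enzyme for no effect and no enzyme for full effect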
# Details: recombinant LYP phosphatase, at 11.5 µM, active compounds read high
# Chain of Tyrosine-protein phosphatase non-receptor type 22 (Homo sapiens) (Q9Y2R2 whole entry, looked up): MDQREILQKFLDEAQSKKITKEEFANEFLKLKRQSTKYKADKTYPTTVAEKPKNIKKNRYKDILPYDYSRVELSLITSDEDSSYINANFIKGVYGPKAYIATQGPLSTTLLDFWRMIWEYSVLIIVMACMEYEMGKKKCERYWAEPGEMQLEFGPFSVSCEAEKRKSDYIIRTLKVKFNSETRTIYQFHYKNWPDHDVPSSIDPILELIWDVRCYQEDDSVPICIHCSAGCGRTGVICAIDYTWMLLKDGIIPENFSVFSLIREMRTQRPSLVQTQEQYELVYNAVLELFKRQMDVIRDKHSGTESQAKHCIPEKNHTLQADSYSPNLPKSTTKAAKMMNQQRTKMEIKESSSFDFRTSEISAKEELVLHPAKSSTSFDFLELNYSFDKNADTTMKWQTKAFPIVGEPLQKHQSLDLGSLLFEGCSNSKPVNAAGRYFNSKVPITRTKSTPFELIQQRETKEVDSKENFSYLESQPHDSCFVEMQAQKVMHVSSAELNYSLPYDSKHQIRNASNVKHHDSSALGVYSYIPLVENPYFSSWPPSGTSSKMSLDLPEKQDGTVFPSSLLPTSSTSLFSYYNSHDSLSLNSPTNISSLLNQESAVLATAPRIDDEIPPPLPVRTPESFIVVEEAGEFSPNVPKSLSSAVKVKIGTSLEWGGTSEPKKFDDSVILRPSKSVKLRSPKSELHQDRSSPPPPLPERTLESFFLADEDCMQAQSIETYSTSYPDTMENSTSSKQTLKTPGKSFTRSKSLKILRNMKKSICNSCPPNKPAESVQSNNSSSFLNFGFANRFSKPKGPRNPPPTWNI
row,Compound,inhibition
1,CCCN1C(=O)C2(C(C(=O)c3ccc(C)o3)=C(O)C(=O)N2CCCOC)c2ccccc21 (stereo not given),3.3%
2,Cc1csc2ncc(C(=O)N3CCCc4ccccc43)c(=O)n12,-4%
3,Nc1nonc1-n1nnc(C(=O)N/N=C/c2ccoc2)c1CSc1ccc(Cl)cc1,-6.9%
4,O=C(CN1C(=O)CSc2ccccc21)Nc1ccccc1C(=O)N1CCOCC1,-0.4%
5,CN(C(=O)COc1cc(C(F)(F)F)nn1C)c1ccccc1,-13.5%
6,CC(C)n1c(C(=O)OCC(=O)NCc2ccc3c(c2)OCO3)cc2occc21,59.5% (active)
7,O=C(NCCCN1CCCC1=O)c1csc2ccccc12,-6.7%
8,COc1cccc(N(C(=O)Cn2nnc(-c3ccc(Cl)cc3)n2)C(C(=O)NCC2CCCO2)c2ccc(C)cc2)c1 (stereo not given),-1.9%
9,COc1ccc(C2CC(c3ccc(C)cc3)=NN2C(=O)CCC(=O)O)cc1OC (stereo not given),89.2% (active)
10,CCC1=C(OC(=O)N(CC)CC)N2C(=O)OC(=NCC3CC3)[C@]2(C)[C@H]2C1=CC[C@H]1C(=O)NC(=O)[C@H]12,-0.8%
11,Cc1ccc(C(=O)O)cc1NC(=O)c1ccc2c(c1)C(=O)N(c1ccc([N+](=O)[O-])cc1)C2=O,50.3% (active)
12,CCOc1ccccc1-c1cc(C(=O)N/N=C/c2ccc(O)c(OC)c2)c2ccccc2n1,64.5% (active)
13,Cc1cc(C)cc(OCC(=O)N/N=C/c2ccncc2)c1,-10.7%
14,CCc1nc(CNC(=O)c2cc(OC)c(OC)c(OC)c2)no1,-4.2%
15,COCCN(C(=O)c1csnn1)C(C(=O)NC1CCCCC1)c1ccc(C)cc1 (stereo not given),-9.2%
16,O=C(Nc1ccccc1C(=O)NCc1ccccc1)c1ccccc1Br,-1.2%
17,CCC(C)NCCOCCOc1ccc(Cl)cc1Br (stereo not given),-3.3%
18,CNc1nc(N)nc(-c2cc(Cl)ccc2OC)n1,-4%
19,Clc1ccc2nc(-c3ccc(Br)s3)cn2c1,-4.3%
20,COc1cccc(/C=N/NC(=O)c2ccc([N+](=O)[O-])cc2Cl)c1O,9%
21,c1ccn(-c2ccc(-c3ccn[nH]3)cc2)c1,-5.9%
22,CC(=O)Nc1ccc(NC(=O)CSc2ccc(C)cc2)cc1,-2.7%
23,CC1=NN(c2ccccc2)C(=O)/C1=C\C=C1\N(C)c2ccccc2C1(C)C,6.4%
24,CSCC[C@H](NC(=O)Nc1cccc(Br)c1)C(=O)O,-3.3%

row,Compound,inhibition
1,CC1Cc2ccccc2N1C(=O)CCn1c(=O)oc2ccccc21 (stereo not given),5.2%
2,COc1cc(/C=C/C(=O)OCC(=O)c2c(N)n(C)c(=O)n(C)c2=O)ccc1O,2.2%
3,CCN(CC(=O)N1CCOCC1)S(=O)(=O)c1ccc2ccccc2c1,-8.1%
4,CC(=O)N1c2c(cc(Br)cc2S(=O)(=O)N2CCCCC2)CC1C (stereo not given),-0.1%
5,COc1ccc(NC(=O)CC2C(=O)N(Cc3ccccc3)C(=S)N2CCN2CCOCC2)cc1 (stereo not given),-3.6%
6,Cc1cccc(NC(=O)c2cc(-c3ccc(C)s3)nc3ccccc23)n1,6.1%
7,O=C(CN1C(=O)NC2(CCc3ccccc3C2)C1=O)Nc1ccc(F)cc1 (stereo not given),2%
8,Cc1nc2c(c(=O)n1Cc1ccccc1Cl)c1nc3ccccc3nc1n2Cc1ccco1,-4.4%
9,O=C(COc1ccc(/C=N/NC(=O)c2ccncc2)cc1)Nc1cccc([N+](=O)[O-])c1,-3.3%
10,COc1ccccc1CC(NC(C)=O)C(=O)NC1CCN(C(=O)Nc2ccc(F)cc2)CC1 (stereo not given),-8%
11,CCOC(=O)COc1c(/C=N\O)cc(Cl)cc1OC,-4.2%
12,COc1ccc(N(C(=O)CNC(=O)c2ccco2)C(C(=O)NCC2CCCO2)c2ccccc2)cc1 (stereo not given),-11.7%
13,Cn1c(C(=O)NC2CCCCC2)cc2sccc21,-4.8%
14,O=C(NC1CCCCC1)C(c1ccccc1)N1CCc2ccccc21 (stereo not given),3%
15,OCCOCCn1c(-c2ccccc2)nc(=S)c2c1CCCC2,-2.3%
16,COC(=O)C1CCN(CCCOc2ccc(CN3CCN(c4ccc([N+](=O)[O-])cc4)CC3)cc2)CC1,-8%
17,O=C(c1ccco1)N1CCN(C(=O)C2CC(=O)N(c3ccc(Cl)cc3)C2)CC1 (stereo not given),-14.5%
18,Cn1c(SCC(=O)N2CCN(c3ccccc3)CC2)nnc1-c1cc2ccccc2o1,79.7% (active)
19,CCc1nc2cc([N+](=O)[O-])c([N+](=O)[O-])cc2[nH]1,54.4% (active)
20,CC(C)(C)c1ccc(C2(C)NC(=O)N(CC(=O)NCc3cccs3)C2=O)cc1 (stereo not given),-8.4%
21,Cc1nn(C(C)C(=O)NCCCN2CCCCCC2)c(=O)c2c1sc1ccccc12 (stereo not given),-12.7%
22,Cn1c(N)c(C(=O)COC(=O)CCc2ccccc2)c(=O)n(C)c1=O,-4.8%
23,NS(=O)(=O)c1ccc(NC(=O)C2C3C=CC(C3)C2C(=O)O)cc1 (stereo not given),-7.2%
24,O=C(Nc1ccc2c(c1)OCO2)c1ccccc1SCC(=O)N1CCCC1,0.1%

row,Compound,inhibition
1,Cc1nc(-c2ccc(S(=O)(=O)N3CCN(CCc4ccccc4)CC3)s2)cs1,-0.7%
2,CC(=O)NCCNC(=O)CNC(=O)c1ccc(Cl)cc1,-1.1%
3,C#CCOc1ccc(/C=N/NC(=O)c2cccnc2)cc1OCC,1.2%
4,COc1ccc(CNC(=O)c2cc(-c3cc(C)ccc3O)n[nH]2)cc1,-3.7%
5,CC(=O)NS(=O)(=O)c1ccc(NC(=O)C2C3C=CC(C3)C2C(=O)O)cc1 (stereo not given),59.6% (active)
6,CC(c1ccccc1)n1c(N2CCN(C)CC2)nc2c1c(=O)[nH]c(=O)n2C (stereo not given),-0.2%
7,O=C(O)C1CCCCC1C(=O)Nc1ccc(F)c(F)c1 (stereo not given),51.4% (active)
8,Cc1ccc(C(=O)COC(=O)c2cc(=O)[nH]c3ccccc23)cc1,-5.1%
9,O=C(Cn1nc(Cc2cccnc2)c2ccccc2c1=O)Nc1cc(F)ccc1F,-6.7%
10,COc1cc(CC(NC(C)=O)C(=O)NC2CCN(c3nc(C)cc(C)c3C#N)CC2)cc(OC)c1 (stereo not given),-2.6%
11,N#C/C(=C\c1ccc(OCc2ccc(Br)cc2)cc1)C(=O)Nc1cccc(C(=O)O)c1,93.4% (active)
12,CCOC(=O)c1c(-c2cccc3ccccc23)csc1NC(=O)C1C2CCC(O2)C1C(=O)O (stereo not given),4.2%
13,CC(=O)Nc1cccc(NC(=O)c2c(-c3ccccc3Cl)noc2C)c1,-3.7%
14,O=C1C2C(C(=O)N1/N=C/c1cccc([N+](=O)[O-])c1)C1C=CC2C12CC2 (stereo not given),51.6% (active)
15,COc1ccc(-c2cc(C)no2)cc1S(=O)(=O)N1CCN(c2ccccn2)CC1,-10.6%
16,Cc1ccc(-n2ccc(=O)c(C(=O)Nc3ccc(S(=O)(=O)Nc4onc(C)c4C)cc3)n2)cc1,2.8%
17,CC1CCCC(NC(=O)COC(=O)CCc2ccccc2)C1C (stereo not given),-5.4%
18,CC1Sc2ccc(S(=O)(=O)CCC(=O)NC3CCCC(C)C3C)cc2NC1=O (stereo not given),-6.7%
19,COc1cc(=O)n(C)c2ccccc12,-3.8%
20,COC(=O)c1[nH]c2ccccc2c1NC(=O)c1ccccc1F,-5.7%
21,CCc1cccc(NC(=O)C2CCCN(c3ncnc4c3nc3n4CCCCC3)C2)c1 (stereo not given),-6.4%
22,COc1cccc(N(C(=O)c2snc(C(N)=O)c2N)C(C(=O)NCC2CCCO2)c2cccs2)c1 (stereo not given),-2%
23,N#C/C(=C/c1ccccc1OCc1ccc(F)cc1)c1ccc(C(=O)O)cc1,-6.7%
24,CCOC(=O)C1CCN(C(=O)Nc2ccc3nc(-c4ccco4)c(-c4ccco4)nc3c2)CC1,53.4% (active)

row,Compound,inhibition
1,CS(=O)(=O)c1ccc(Cl)c(S(=O)(=O)NCc2ccccc2)c1,-8.1%
2,CCC(C)[C@H](NC(=O)[C@@H]1CSC2c3ccccc3C(=O)N21)C(=O)NCC1CCCO1 (stereo not given in full),-11.5%
3,O=C(CN1C(=O)c2ccccc2C1=O)N1CCN=C1c1ccccc1,-8.9%
4,O=C(NC(=S)Nc1ccc(S(=O)(=O)Nc2nccs2)cc1)C1CC1,1%
5,CSc1nsc(SCC(=O)Nc2cccc(C(=O)O)c2)n1,-1.3%
6,CC1(C)CCC(=O)N(c2ccccc2)C1=O,-3%
7,CC(C)=NOCc1ccc(-c2cn([C@@H]3COC[C@H]3O)nn2)cc1,-2.9%
8,COc1ccc(C(=O)Nc2nc(N3C(=O)c4ccccc4C3=O)n(-c3ccccc3)n2)cc1,-1.2%
9,COc1cc(/C=C2\SC(=O)N(c3ccc(Cl)cc3)C2=O)cc([N+](=O)[O-])c1O,91.6% (active)
10,O=C(NCc1ccccc1)C(c1ccccc1F)N(CC1CCCO1)C(=O)c1ccccn1 (stereo not given),-7.1%
11,CCOC(=O)c1c(-c2ccc(C)cc2)csc1NC(=O)c1cccc(N2C(=O)CCC2=O)c1,1%
12,CCOc1ccc(C(=O)Nc2ccc(Cl)cn2)cc1Cl,80.4% (active)
13,O=C(NNc1c(Cl)cccc1Cl)c1cccs1,-4.8%
14,Cc1ccccc1Cn1cc(NC(=O)c2cc(-c3ccco3)on2)cn1,-0.1%
15,CCCCOc1ccc(N(CC(=O)NC(C)C)C(=O)CCC(=O)Nc2ccccn2)cc1,-3.4%
16,CCOc1ccc(C2C(C#N)=C(N)Oc3cc(C)n(CCN4CCOCC4)c(=O)c32)cc1OCC (stereo not given),61.4% (active)
17,CC(=O)CCS(=O)(=O)c1ccc(NC(C)=O)cc1,-5.5%
18,O=C(NC1CCSc2ccccc21)c1ccc(C(F)(F)F)cc1 (stereo not given),-7.3%
19,c1ccc2c(CN3CCCCC3)csc2c1,68.1% (active)
20,COc1ccc(/C=N/NC(=O)COc2ccc3ccccc3c2)c(C(=O)O)c1OC,-2.9%
21,CC(=O)N(C)c1ccc(NC(=S)Nc2cccc3ccccc23)cc1,-2.8%
22,O=S(=O)(/C=C/c1ccccc1)NC1CCCCCCC1,-7.9%
23,Cc1cccc(C)c1Nc1nnc(SC/C(O)=C(\C#N)c2nc3ccccc3[nH]2)s1,4.2%

# Source: PubChem BioAssay AID1779 (Sanford-Burnham Center for Chemical Genomics, 2009)
